# According to PubChem BioAssay (Tox21):
# Results filed as inconclusive are left out. Where a call stands in place of a potency, no number is given. The source made the active and inactive calls. Unless noted, calls come from the whole dose curve; as a rule, active = well fitted curve in the direction sought with a large enough effect in the repeat runs; inconclusive = weak or mixed curves; inactive = no such curve, though single readings can be large; an effect the other way counts as inactive or inconclusive.
# Key:
# [1] = qHTS assay to identify small molecule agonists of the RXR signaling pathway - cell viability counter screen (AID 1159529); note: nearly all actives have a fitted effect of over 50% in size; note: potency is the fitted concentration of half-maximal effect
# Procedure, shortened: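 Steps: seed RXR-alpha-UAS-bla HEK 293T cells in assay medium containing 2% charcoal-stripped FBS; incubate 5 hr; add compounds in DMSO; incubate 16 hr at 37 C; after the bla read, add CellTiter-Glo and read luminescence at 30 min.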
# [2] = qHTS assay to identify small molecule antagonists of the retinoid acid receptor (RAR) signaling pathway - cell viability counter screen (AID 1159551); note: nearly all actives have a fitted effect of over 35% in size
# Procedure, shortened: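 C3RL4 RARE-luciferase line; cpds + retinol 1 uM final, 6 h, 37 C/5% CO2; CellTiter-Glo ATP luminescence, 30 min RT.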
# [3] = qHTS assay to identify small molecule antagonists of the retinoic acid receptor (RAR) signaling pathway (AID 1159552; note: nearly all actives have a fitted effect of over 50% in size; note: potency is the fitted concentration of half-maximal effect)
# Procedure, shortened: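 Retinol at 1 uM final stimulated RARE-luciferase expression in C3RL4 cells exposed to test compounds for 6 hr at 37 C. Reduced luminescence, read 30 min after detection reagent, indicated pathway antagonism.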
# [4] = qHTS assay to identify small molecule agonists of the retinoic acid receptor (RAR) signaling pathway (AID 1159553); note: potency is the fitted concentration of half-maximal effect
# Procedure, shortened: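 RARE-luc C3RL4 cells; overnight attachment 37 C/5% CO2; compound (DMSO) 6 hr; luciferase reagent, 30 min RT; luminescence read-out.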
# [5] = qHTS assay to identify small molecule antagonists of the estrogen related receptor (ERR) signaling pathway - cell viability counter screen (AID 1224818); note: series mostly up to about 46 µM
# Procedure, shortened: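 Fluorescence from CellTiter-Fluor, read 30 min after reagent addition at 37 C, measured viability of ERR cells exposed to compounds for 17.5 h. Cells had settled 6 h before dosing.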
# [6] = qHTS assay to identify small molecule antagonists of the estrogen related receptor signaling pathway with the pleiotropic PPARgamma coactivator (PGC) cell viability counter screen (AID 1224822; note: series mostly up to about 46 µM)
# Procedure, shortened: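 Fluorescence read-out of CellTiter-Fluor after 30 min at 37 C; PGC/ERR cells, 2,000 per well, had been exposed to DMSO-dissolved compounds for 17.5 h following a 6 h pre-incubation.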
# [7] = qHTS assay to identify small molecule antagonists of the estrogen related receptor (ERR) signaling pathway (AID 1224819;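 note: luminescence from an ERR-driven luciferase reporter measured with One-Glo reagent; series mostly up to about 46 µM; nearly all actives have a fitted effect of over 50% in size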)
# Procedure, shortened: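 Luminescence readout (One-Glo, 30 min, RT) of ERR cell line after 18 h compound exposure at 37 C; cells seeded 2,000/well, pre-incubated 6 h, compounds pinned from DMSO stocks.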
# [8] = qHTS assay to identify small molecule agonists of the estrogen related receptor (ERR) signaling pathway (AID 1224820)
# Procedure, shortened: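 Luminescence readout (One-Glo, 30 min RT) from NTP-supplied ERR cell line exposed to compounds for 18 h at 37 C. Cells seeded 2,000 per well and pre-incubated 6 h before pin-tool compound transfer.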
# [9] = tested on: estrogen-related receptor alpha (ERRalpha) with PGC-1alpha coactivator, human; assay: qHTS assay to identify small molecule antagonists of the estrogen related receptor signaling pathway with the pleiotropic PPARgamma coactivator (PGC) (AID 1224821; calls by dose curve;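 note: series mostly up to about 46 µM; lower luminescence signal means antagonism of PGC/ERR signalling; nearly all actives have a fitted effect of over 50% in size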)
# Procedure, shortened: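 PGC/ERR reporter cells; 6 h pre-incubation 37 C/5% CO2; pin-tool compound in DMSO, 18 h 37 C; One-Glo added, 30 min RT; luminescence read. qHTS antagonist mode.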
# [10] = qHTS assay to identify small molecule agonists of the estrogen related receptor signaling pathway with the pleiotropic PPARgamma coactivator (PGC) (AID 1224823)
# Procedure, shortened: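 Luminescence readout (One-Glo, 30 min RT) from PGC/ERR cell line treated 18 h at 37 C with pin-tool-delivered DMSO compound solutions; cells plated 6 h before dosing. Quantitative HTS format.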
smiles,measurement,setting,value
CN1CCN(C2=Nc3cc(Cl)ccc3Nc3ccccc32)CC1,Potency,[1],inactive
same,Potency,[2],inactive
same,Potency,[3],inactive
same,Potency,[4],inactive
same,outcome,[5],inactive
COCCOCCOCCOCCOC,Potency,[1],inactive
same,Potency,[3],inactive
same,Potency,[4],inactive
O=S1(=O)c2cccc3cccc(c23)N1CCCN1CCN(c2ccc(F)cc2)CC1,Potency,[1],inactive
same,Potency,[3],inactive
same,Potency,[4],inactive
O=[N+]([O-])c1cc[n+]([O-])cc1,Potency,[1],inactive
same,Potency,[2],inactive
same,Potency,[3],inactive
same,Potency,[4],inactive
C=CC(=O)OCC(C)OCC(C)OCC(C)OC(=O)C=C (stereo not drawn),Potency,[1],inactive
same,Potency,[3],61.1 µM (active)
CCCOc1ccc2nc(NC(=O)OC)[nH]c2c1,Potency,[1],inactive
same,Potency,[3],inactive
same,Potency,[4],inactive
O=C(c1ccccc1)c1ccc2n1CCC2C(=O)O (stereo not drawn),Potency,[1],inactive
same,Potency,[2],inactive
same,Potency,[3],inactive
same,Potency,[4],13.3 µM (active)
same,outcome,[5],inactive
same,outcome,[6],inactive
CCCCCCCCC(CO)CCCCCC (stereo not drawn),Potency,[1],inactive
same,Potency,[3],inactive
same,Potency,[4],inactive
O=CNc1ccccc1,Potency,[1],inactive
same,Potency,[3],inactive
same,Potency,[4],inactive
CC(C)(C)C1CCCCC1O (stereo not drawn),Potency,[1],inactive
same,Potency,[2],inactive
same,Potency,[3],inactive
same,Potency,[4],inactive
NC(N)=N/N=C/c1c(Cl)cccc1Cl,Potency,[1],inactive
same,Potency,[2],inactive
same,Potency,[3],inactive
same,Potency,[4],inactive
same,outcome,[5],inactive
same,outcome,[7],inactive
same,outcome,[8],inactive
same,outcome,[9],inactive
same,outcome,[6],inactive
same,outcome,[10],inactive
Cc1occc1S,Potency,[1],inactive
same,Potency,[2],inactive
same,Potency,[4],inactive
CN1CCC(=C2c3ccccc3C=Cc3ccccc32)CC1,Potency,[1],inactive
same,Potency,[2],inactive
same,Potency,[4],inactive
same,outcome,[5],inactive
same,outcome,[7],inactive
same,outcome,[8],inactive
same,outcome,[9],inactive
same,outcome,[10],inactive
Cc1nc2ccccc2n1Cc1ccc(Cl)cc1,Potency,[1],inactive
same,Potency,[3],inactive
CC[C@@H]1C[C@H](N(Cc2cc(C(F)(F)F)cc(C(F)(F)F)c2)C(C)=O)c2cc(C(F)(F)F)ccc2N1C(=O)OC(C)C,Potency,[1],inactive
same,Potency,[2],inactive
same,Potency,[4],inactive
O=C(O)C1CCC(C(=O)O)CC1 (stereo not drawn),Potency,[1],inactive
same,Potency,[2],inactive
same,Potency,[4],inactive
CCCCCOC(=O)c1ccc(O)cc1,Potency,[1],inactive
same,Potency,[2],inactive
same,Potency,[3],inactive
same,Potency,[4],1.23 µM (active)
C#CCOC(=O)[C@@H](C)Oc1ccc(Oc2ncc(Cl)cc2F)cc1,Potency,[1],inactive
same,Potency,[3],inactive
same,Potency,[4],inactive
CCCCCCOC(=O)CCC,Potency,[1],inactive
same,Potency,[3],inactive
same,Potency,[4],inactive
CCc1nn(C2CCCCC2)c2cc(C3(C#N)CCC(C(=O)O)CC3)ccc12 (stereo not drawn),Potency,[1],inactive
same,Potency,[2],inactive
same,Potency,[4],inactive
Cc1cc(O)ccc1N,Potency,[1],34.9 µM (active)
same,Potency,[3],inactive
CCCCCCCCCCCCCCCC(=O)OC/C=C(C)/C=C/C=C(C)/C=C/C1=C(C)CCCC1(C)C,Potency,[1],inactive
same,Potency,[3],inactive
same,Potency,[4],inactive
O=[N+]([O-])c1cccc(Cl)c1Cl,Potency,[1],inactive
same,Potency,[2],inactive
same,Potency,[4],inactive
OC(CCN1CCCCC1)(c1ccccc1)C1CCCCC1 (stereo not drawn),Potency,[1],inactive
same,Potency,[2],inactive
same,outcome,[5],inactive
same,outcome,[7],inactive
same,outcome,[8],inactive
same,outcome,[9],inactive
same,outcome,[6],inactive
same,outcome,[10],inactive
Cn1c(=O)c2c(ncn2CC(O)CO)n(C)c1=O (stereo not drawn),Potency,[1],inactive
same,Potency,[3],inactive
same,Potency,[4],inactive
CCCC(=O)OCC,Potency,[1],inactive
same,Potency,[3],inactive
CCN(CC)C(C)CN1c2ccccc2Sc2ccccc21 (stereo not drawn),Potency,[1],inactive
same,Potency,[2],inactive
same,Potency,[3],inactive
same,Potency,[4],inactive
same,outcome,[5],inactive
CC(C)CCCCCCOC(=O)c1ccc(C(=O)OCCCCCCC(C)C)c(C(=O)OCCCCCCC(C)C)c1,Potency,[1],inactive
same,Potency,[2],inactive
same,Potency,[3],inactive
same,Potency,[4],inactive
O=C(O)/C=C/c1cnc[nH]1,Potency,[1],inactive
same,Potency,[2],inactive
same,Potency,[3],inactive
same,Potency,[4],inactive
same,outcome,[5],inactive
same,outcome,[6],inactive
CCCCCCCC/C=C\CCCCCCCC(N)=O,Potency,[1],inactive
same,Potency,[2],inactive
same,Potency,[4],inactive
NC1CCN(c2nc3c(cc2F)c(=O)c(C(=O)O)cn3-c2ccc(F)cc2F)C1 (stereo not drawn),Potency,[1],inactive
same,Potency,[3],inactive
same,Potency,[4],inactive
OCCC1CCCCN1 (stereo not drawn),Potency,[1],inactive
same,Potency,[2],inactive
same,Potency,[3],inactive
same,Potency,[4],inactive
C=C(C)C(=O)OCCOc1ccccc1,Potency,[1],inactive
same,Potency,[3],inactive
c1ccc(CNCc2ccccc2)cc1,Potency,[1],inactive
same,Potency,[3],inactive
same,Potency,[4],inactive
CC[C@H](C)[C@H](N)C(=O)O,Potency,[2],inactive
COC(=O)CSc1cc(N=c2sc(=O)n3n2CCCC3)c(F)cc1Cl,Potency,[2],inactive
O=C1c2cccc(O)c2C(=O)c2c(O)cc(CO)cc21,Potency,[2],inactive
same,Potency,[3],inactive
